Experimental data reported in publication PMC5540273 (PLoS ONE, 2017).

System: MAP3K3
Settings: concentration: 1 μM, replicates: in singlicate; n = 1
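Further: KINOMEscan kinase panel screen.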

Row | SMILES | %Inh
1 | Fc1ccc(-c2nn3cccc(F)c3c2-c2ccncc2)cc1 [GW475620] | 0%
2 | CNc1nc(-c2ccc3c(N)n[nH]c3c2)cc(N2C[C@@H](C(=O)Nc3ccccc3)CC[C@H]2C)n1 [GSK2298859] | 0%
3 | Cc1ccc(NC(=O)Nc2ccccc2F)cc1-c1ccc(C(=O)Nc2ccncc2)cc1 [GSK1398477] | 0%
4 | Cc1ccc(NC(=O)c2ccc(Cl)cc2)cc1-c1ccc(C(=O)Nc2ccncc2)cc1 [GSK1398467] | 0%
5 | COC(=O)C(NC(=O)NC1CCN(c2ccnc(Nc3ccc(F)cc3)n2)C1)c1ccccc1 (stereo not shown) [GSK1379712] | 0%
6 | Nc1nccc(-c2c(-c3ccc(F)cc3)ncn2C2CCN(Cc3ccccc3)CC2)n1 [SB-219980] | 0%
7 | NS(=O)(=O)c1cccc(N/C=C2\C(=O)Nc3ccc(S(=O)(=O)Cc4c(Cl)cccc4Cl)cc32)c1 [GSK398099] | 0%
8 | CN1c2ccc(-c3ccc(C(N)=O)cc3)cc2-c2[nH]ncc2S1(=O)=O | 12%
9 | CNC(=O)c1ccc(C)c(-n2c(C)cc(OCc3ccc(F)cc3F)c(Br)c2=O)c1 | 0%
10 | Nc1ncnc2occ(-c3ccc4c(c3)CCN4C(=O)Cc3cc(F)ccc3F)c12 [GSK2645446] | 0%
11 | Cc1c(Cn2c(C)c(C)n3c(=O)cc(N4CCOCC4)nc23)cccc1C(F)(F)F [GSK2328680] | 0%
12 | Cc1ccc(-c2nc(Nc3ccncc3)c3ccccc3n2)s1 [GSK189015] | 0%
13 | O=C1NC(=O)C(c2ccc(Cl)cc2)=C1Nc1cccc(Cl)c1 [SB-317651] | 0%
